Test [1] can be described thus: HepG2 liver cancer cell viability effects, profiling panel, resazurin fluorescence, 24 h, PK04 Diversity Set (AID 1172). Particulars: higher = more signal.
The nature of test [2]: basal S. cerevisiae growth modulation, no modifier, primary screen, OD600, strain BY4716, 24 h, basal condition (AID 1173). The following applies: OD600, 24 h, higher = more signal, called active from +8 up or from −8 down.
Test [3] can be described thus: MM1S myeloma cell viability, profiling panel, resazurin fluorescence, basal, 24 h, PK04 Diversity Set (AID 1174).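 Note: MM1S multiple myeloma cell line.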 Particulars: higher = more signal, called active from +8 up or from −8 down. Background: Resazurin is reduced to fluorescent resorufin, in cell work by metabolically active cells.
Test [4] addresses Dihydroorotate dehydrogenase (quinone), mitochondrial (Plasmodium falciparum (isolate 3D7)) (UniProt Q08210). In words: PfDHODH enzyme inhibitors, primary screen, biochemical, C-terminal His tag, absorbance 600 nm (AID 1175).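 Note: recombinant parasite enzyme with a five histidine tag at its C terminus.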 Particulars: DCIP absorbance 600 nm, higher = more signal, called active from +8 up or from −8 down.
Test [5] is described as follows: P. aeruginosa biofilm formation inhibitors, primary screen, strain PAO1, LB-PBS medium, absorbance 600 nm (AID 1176). The following applies: P. aeruginosa PAO1 growth/biofilm, A600, 12 h; higher = more signal.
Test [6] in a line: S. cerevisiae RM11-1a growth modifiers, primary screen, strain RM11-1a, OD600, basal, 24 h (AID 1177).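 Note: cultures grown under basal conditions with no added stressor.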 The following applies: OD600, 24 h, higher = more signal, called active from +8 up or from −8 down.
A short description of test [7]: E. coli acrAB mutant growth effects, primary screen, E. coli filamentation inducers, strain DRC39, OD650, 24 h (AID 1178).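 Note: growth measured as culture turbidity by optical density at 650 nm.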 Particulars: higher = more signal, called active from +8 up or from −8 down.
The nature of test [8]: E. coli acrAB mutant growth effects, primary screen, E. coli filamentation inducers, strain DRC39, OD650, 48 h (AID 1179).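 Note: screen aims at cell division blockers that make cells filament.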 Particulars: E. coli DRC39 delta-acrAB growth, higher = more signal, called active from +8 up or from −8 down.
The nature of test [9]: RPMI8226 myeloma cell viability, profiling panel, resazurin fluorescence, basal, 24 h, PK04 Diversity Set (AID 1180).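 Note: RPMI8826 multiple myeloma cell line at 5000 cells per well.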 Particulars: higher = more signal.
The target of test [10] is E3 ubiquitin-protein ligase XIAP (Homo sapiens) (UniProt P98170). Nature of the test: XIAP binders, primary screen, biophysical, small-molecule microarray, fluorescence 635 nm (AID 1181).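 Note: score merges 667 nm emission and signal to noise over triplicate slides.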 Particulars: small-molecule microarray binding, higher = more signal.
Test [11] has as its system XIP peptide (Xip251-270) binding. Nature of the test: small-molecule binders of XIP peptide, primary screen, biochemical, small-molecule microarray, fluorescence 635/667 nm, 0.1 µg/mL protein (AID 1182). The following applies: fluorescent protein binding, 635 nm, higher = more signal, called active from +8 up or from −8 down.
A further test concerns XIP peptide (Xip251-270). In words: small-molecule binders of XIP peptide, primary screen, biochemical, small-molecule microarray, fluorescence 635/667 nm, 0.5 µg/mL protein (AID 1183). Particulars: small-molecule microarray binding, fluorescence 635 nm; higher = more signal.
Test [12] is described as follows: Plasmodium falciparum growth inhibition, primary screen, strain 3D7, DAPI fluorescence, 100 nL (AID 1184).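 Note: parasites grown inside human red blood cells in medium with human serum.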 The following applies: P. falciparum 3D7 growth, 3 d, higher = more signal.
The target of test [13] is Homeobox protein Hox-A13 (Mus musculus) (UniProt Q62424). In words: inhibitors of HoxA13-DNA binding, primary screen, biochemical, fluorescence polarization, labeled oligonucleotide (AID 1185). Particulars: 15 min, higher = more signal, called active from +8 up or from −8 down. A general note: Polarisation of emitted light reports the rotation of a fluorescent probe.
Test [14] can be described thus: inhibitors of hydroxyurea-induced Chk1 phosphorylation, primary screen, imaging, HeLa, phospho-Chk1 antibody, percent positive cells (AID 1186). Particulars: hydroxyurea-induced phospho-Chk1 immunofluorescence imaging, higher = more signal.
A short description of test [15]: inhibitors of hydroxyurea-induced Chk1 phosphorylation, primary screen, imaging, HeLa, phospho-Chk1 nuclear intensity (AID 1187). The following applies: hydroxyurea-induced phospho-Chk1 immunofluorescence imaging, higher = more signal.

The structures appear in SMILES notation. Activity calls are given as the source filed them. Unless noted, the rule behind the calls is not given here.

Dihydroorotate dehydrogenase (quinone), mitochondrial (Plasmodium falciparum (isolate 3D7)), sequence (Q08210 whole entry, looked up): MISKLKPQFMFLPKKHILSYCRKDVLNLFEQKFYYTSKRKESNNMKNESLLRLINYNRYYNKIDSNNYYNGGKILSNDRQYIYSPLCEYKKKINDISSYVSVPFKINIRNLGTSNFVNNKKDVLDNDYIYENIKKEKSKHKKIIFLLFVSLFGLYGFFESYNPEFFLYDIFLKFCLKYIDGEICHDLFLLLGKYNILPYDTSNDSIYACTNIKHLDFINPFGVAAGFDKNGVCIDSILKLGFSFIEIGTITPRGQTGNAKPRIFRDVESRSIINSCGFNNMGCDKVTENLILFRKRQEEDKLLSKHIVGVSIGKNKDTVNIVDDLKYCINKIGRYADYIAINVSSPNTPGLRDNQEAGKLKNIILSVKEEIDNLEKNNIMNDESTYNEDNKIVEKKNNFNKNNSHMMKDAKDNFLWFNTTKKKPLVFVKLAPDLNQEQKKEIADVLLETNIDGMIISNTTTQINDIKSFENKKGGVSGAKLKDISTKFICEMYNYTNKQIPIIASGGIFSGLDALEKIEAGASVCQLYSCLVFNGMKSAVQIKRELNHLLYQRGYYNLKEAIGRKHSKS
E3 ubiquitin-protein ligase XIAP (Homo sapiens), sequence (P98170 whole entry, looked up): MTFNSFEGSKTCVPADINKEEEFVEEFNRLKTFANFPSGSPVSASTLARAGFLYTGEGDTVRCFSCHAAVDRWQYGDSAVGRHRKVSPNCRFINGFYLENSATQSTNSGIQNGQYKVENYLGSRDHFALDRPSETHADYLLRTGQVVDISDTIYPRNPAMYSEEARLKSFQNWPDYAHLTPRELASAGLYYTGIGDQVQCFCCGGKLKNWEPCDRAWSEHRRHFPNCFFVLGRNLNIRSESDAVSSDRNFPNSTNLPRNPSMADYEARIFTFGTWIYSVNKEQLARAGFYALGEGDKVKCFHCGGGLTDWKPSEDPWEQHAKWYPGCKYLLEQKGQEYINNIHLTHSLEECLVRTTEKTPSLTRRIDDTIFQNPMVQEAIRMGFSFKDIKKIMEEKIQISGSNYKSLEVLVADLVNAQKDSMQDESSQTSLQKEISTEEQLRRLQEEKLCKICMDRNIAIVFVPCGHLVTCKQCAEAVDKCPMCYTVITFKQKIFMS
Homeobox protein Hox-A13 (Mus musculus), sequence (Q62424 whole entry, looked up): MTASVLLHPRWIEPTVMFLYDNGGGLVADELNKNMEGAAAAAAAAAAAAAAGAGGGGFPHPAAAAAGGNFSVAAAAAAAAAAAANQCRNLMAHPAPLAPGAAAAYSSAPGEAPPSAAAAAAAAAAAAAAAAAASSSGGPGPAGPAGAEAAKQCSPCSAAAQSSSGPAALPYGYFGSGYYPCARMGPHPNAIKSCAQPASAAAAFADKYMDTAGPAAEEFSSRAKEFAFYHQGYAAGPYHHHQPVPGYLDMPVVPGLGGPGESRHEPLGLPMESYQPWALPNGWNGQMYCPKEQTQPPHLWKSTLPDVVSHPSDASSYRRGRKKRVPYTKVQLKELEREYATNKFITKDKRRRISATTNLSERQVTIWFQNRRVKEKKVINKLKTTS

Consider `C[C@@H]1ON(c2ccc(I)cc2)[C@H](c2cccc(NC(=O)OCC3c4ccccc4-c4ccccc43)c2)[C@H]1C(=O)N1C(=O)OC[C@H]1Cc1ccccc1`, for which the z-score in test [1] is 0.742; in test [2], -1.04 (inactive); in test [3], 0.965 (inactive); in test [5] it was 0.13 (inactive); in [6], 0.774 (inactive); in test [7], 1.32 (inactive). Further, the z-score in test [8] is 0.818 (inactive); in test [9] it was 1.06; in test [12], -1.27; in test [13], 2.16 (inactive); in test [14], 0.095 (inactive); in test [15], 0.0287 (inactive). In addition, the composite z-score in test [4] is 0.14 (inactive); in [10], -0.412; in [11], -0.283 (inactive); in the test with XIP peptide (Xip251-270), 0.771.

`COc1ccc([Si](C)(C)[C@@H]2[C@@H](CC(=O)N(CCO)Cc3ccccc3)O[C@]3(C(=O)N(Cc4ccc(I)cc4)c4ccccc43)[C@H]2C)cc1`: the z-score in test [1] was -1.42; in test [2], -0.498 (inactive); in test [3], -2.27 (inactive); in [5], 1.1 (inactive); in test [6], 2.45 (inactive); in test [7] it was -0.318 (inactive). Also, the z-score in test [8] was -0.699 (inactive); in test [9], -2.52; in test [12], -2.2; in test [13] it was -2.17 (inactive); in test [14], -0.168 (inactive); in [15] it was -0.299 (inactive). Also, the composite z-score in test [4] is 1.07 (inactive); in [10], -0.0658; in test [11], 1.59 (inactive); in the test on XIP peptide (Xip251-270), 0.256.

Consider `[N-]=[N+]=Nc1ccccc1[C@H]1OC(c2ccc(OCCCO)cc2)=N[C@@]1(Cc1ccccc1)C(=O)NCC(O)CO` (some centres undefined), for which the z-score was 1.21 in [1]; -1.65 (inactive) in [2]; -1.21 (inactive) in test [3]; -1.08 (inactive) in [5]; 0.972 (inactive) in test [6]; 0.413 (inactive) in test [7]. Further, the z-score in test [8] is 0.318 (inactive); in test [9] it was -1.28; in [12] it was -1.84; in test [13], -4.34 (inactive); in [14], 0.0068 (inactive); in test [15], 0.251 (inactive). Further, the composite z-score in test [4] is -0.0513 (inactive); in [10], 0.0487; in test [11] it was 0.448 (inactive); in the test on XIP peptide (Xip251-270) it was 0.536.

In the case of `C=CC[C@@]1(C(=O)N(C)C)N=C(c2ccc(OCCCO)cc2)O[C@@H]1c1ccccc1CN=[N+]=[N-]`, the z-score in test [1] was -0.0494; in test [2] it was -0.266 (inactive); in test [3], -0.138 (inactive); in [5], -0.345 (inactive); in [6], 0.586 (inactive); in test [7], 0.159 (inactive). The z-score in test [8] was 0.374 (inactive); in test [9], -0.368; in [12] it was -2.33; in test [13] it was -4.32 (inactive); in test [14], -0.274 (inactive); in test [15] it was -0.052 (inactive). The composite z-score was 0.59 (inactive) in [4], -0.163 in test [10], 0.161 (inactive) in test [11] and 0.774 in the test with XIP peptide (Xip251-270).

In the case of `CCCCCCc1nc(-c2ccc(-c3ccc(Cl)c(Cl)c3)o2)cc2c1[Si](C(C)C)(C(C)C)OC2`, the z-score in test [1] is 0.373; in test [2] it was -7.31 (inactive); in test [3], -0.273 (inactive); in test [5], -0.558 (inactive); in [6], -0.878 (inactive); in [7], 0.522 (inactive). Besides, the z-score in test [8] was 0.395 (inactive); in test [9], -0.151; in test [12], -2.22; in test [13], -3.51 (inactive); in test [14] it was -0.6 (inactive); in [15], -0.222 (inactive). For the same molecule, the composite z-score is -1.97 (inactive) in test [4], -0.0233 in [10], 0.108 (inactive) in [11] and -0.0619 in the test with XIP peptide (Xip251-270).

For `CC(C)[Si](C#CCCc1ccccc1)(O[C@H](c1ccccc1)c1cn(Cc2ccccc2)nn1)C(C)C`, the z-score was 1.5 in test [1]; -8.07 (active) in [2]; -0.016 (inactive) in [3]; -0.206 (inactive) in [5]; 0.129 (inactive) in test [6]; -0.0409 (inactive) in test [7]. The z-score in test [8] is 0.451 (inactive); in [9], -0.052; in [12], -0.374; in [13], -1.64 (inactive); in [14], -1.18 (inactive); in test [15], -1.16 (inactive). Also, the composite z-score in test [4] is -0.262 (inactive); in [10] it was -0.0117; in test [11] it was -0.0657 (inactive); in the test with XIP peptide (Xip251-270), 0.574.

For `CC(C)NC(=O)[C@@]1(C)c2ccccc2C(=O)N(Cc2ccccc2)[C@H]1c1ccc(CO)cc1`, the z-score in [1] was 0.107; in test [2] it was -0.177 (inactive); in test [3], 0.782 (inactive); in test [5], 0.5 (inactive); in [6], -1.29 (inactive); in test [7], 0.4 (inactive). The z-score in test [8] was 0.988 (inactive); in test [9] it was 0.453; in test [12], -0.321; in [13], -2.37 (inactive); in test [14] it was -0.471 (inactive); in test [15], -0.429 (inactive). Also, the composite z-score is -1.48 (inactive) in [4], -0.287 in test [10], 0.0062 (inactive) in test [11] and 0.875 with XIP peptide (Xip251-270).

Take `CC(C)N1C(=O)c2ccccc2[C@@H](C(=O)NCC(F)(F)F)[C@@H]1c1ccc(CO)cc1`: the z-score in test [1] was 0.4; in test [2], -0.102 (inactive); in [3] it was 0.0516 (inactive); in [5], -0.0807 (inactive); in [6], 0.436 (inactive); in test [7], -0.196 (inactive). For the same molecule, the z-score in test [8] is -0.484 (inactive); in [9] it was 0.236; in [12], 0.872; in test [13], -1.73 (inactive); in [14], 0.0626 (inactive); in test [15], 0.11 (inactive). In addition, the composite z-score in [4] is -0.262 (inactive); in test [10] it was -0.111; in test [11], -0.258 (inactive); in the test on XIP peptide (Xip251-270), -0.245.

For the molecule `COC(=O)[C@]1(CCC(=O)OC(C)(C)C)N=C(c2ccc(OCCCO)cc2)O[C@@H]1c1ccccc1N=[N+]=[N-]`, the z-score in [1] is -0.223; in test [2], 0.887 (inactive); in test [3], -2.56 (inactive); in [5], 1.31 (inactive); in test [6], 2.29 (inactive); in test [7] it was 0.844 (inactive). The z-score was 0.182 (inactive) in [8]; -2.15 in [9]; -1.98 in test [12]; -2.21 (inactive) in test [13]; 0.0989 (inactive) in [14]; 0.562 (inactive) in [15]. The composite z-score in test [4] was 0.878 (inactive); in test [10], 0.0037; in test [11], -0.194 (inactive); in the test on XIP peptide (Xip251-270), 0.633.

Values taken from PubChem BioAssay.
